Over roughly 33,000 sequences, “E-score (-0.5 to 0.5)” has its median near -0.012; the highest 2% begin near 0.27. Only a selection was taken, and the highest values are over-represented in it overall.

In this experiment the target is T1, Vhr1 (UniProt P40522).
T1 sequence: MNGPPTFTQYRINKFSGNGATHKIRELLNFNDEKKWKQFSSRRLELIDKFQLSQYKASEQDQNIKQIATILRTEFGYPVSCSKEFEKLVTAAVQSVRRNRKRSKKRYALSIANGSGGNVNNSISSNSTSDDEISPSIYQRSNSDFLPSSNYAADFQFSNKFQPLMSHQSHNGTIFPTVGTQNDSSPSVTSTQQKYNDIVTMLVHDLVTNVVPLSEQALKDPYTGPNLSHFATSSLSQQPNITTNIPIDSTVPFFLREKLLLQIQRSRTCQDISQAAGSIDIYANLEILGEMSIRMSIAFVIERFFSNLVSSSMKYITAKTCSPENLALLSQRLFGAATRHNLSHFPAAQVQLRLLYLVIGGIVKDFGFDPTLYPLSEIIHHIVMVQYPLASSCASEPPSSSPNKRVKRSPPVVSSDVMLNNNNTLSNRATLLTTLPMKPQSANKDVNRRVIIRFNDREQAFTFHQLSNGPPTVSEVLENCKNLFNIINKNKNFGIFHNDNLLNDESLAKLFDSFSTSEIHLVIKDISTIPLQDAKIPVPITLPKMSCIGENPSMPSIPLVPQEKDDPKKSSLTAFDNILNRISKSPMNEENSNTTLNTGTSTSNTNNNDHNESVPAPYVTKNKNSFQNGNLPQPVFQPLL
Description: PBM E-score (8-mer binding enrichment) (E-score (-0.5 to 0.5)); higher = stronger / more preferred TF binding. The note with it: protein concentration: 200 nM; construct: GST-full length. As to the method: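 Universal 'all 10-mer' protein binding microarrays (Agilent AMADID 015681) probed with GST-tagged S. cerevisiae TFs (full-length or DBD) made by in vitro transcription/translation (PURExpress), about 100-200 nM. Bound TF was detected with fluorescent anti-GST. Each ungapped 8-mer (which stands for itself and its reverse complement) is scored by the PBM enrichment score (E-score), a modified Wilcoxon-Mann-Whitney statistic from -0.5 to +0.5, computed with the Universal PBM Analysis Suite. Scale: above 0.35 generally sequence-specific binding.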
For the sequence CCAGTGGA, the “PBM E-score” value came to -0.118.

Regarding AATGGGTA, the “PBM E-score” value is 0.0928.

Regarding ACTATAGC, the “PBM E-score” value was found to be 0.00988.

AGCCCTAC: the “PBM E-score” value is -0.108.

For the sequence GACTCGGA, the “PBM E-score” value worked out at 0.278.

Take AGAATCCT: the “PBM E-score” value is -0.231.

As for AAGACTCC, the “PBM E-score” value came out at 0.158.

As for CTAGCAAA, the “PBM E-score” value came out at 0.00326.

ACACATGG: the “PBM E-score” value is 0.215.

For GGTATGAC, the “PBM E-score” value is 0.231.

CCCCCTCC: the “PBM E-score” value was found to be -0.0898.

With CTGGTTCC, the “PBM E-score” value stood at 0.0593.

As for CGACTCAG, the “PBM E-score” value was found to be 0.428.

ATCAGACC: the “PBM E-score” value is 0.0881.

As for AGATGGGG, the “PBM E-score” value is -0.00259.

Regarding CCCCCTAC, the “PBM E-score” value is -0.185.

ACCCACCC: the “PBM E-score” value turned out to be 0.397.

Regarding AGTCATAG, the “PBM E-score” value turned out to be 0.407.

With TAATCAGA, the “PBM E-score” value was 0.146.

With ACTCACGG, the “PBM E-score” value turned out to be 0.352.

For the sequence ACACACCC, the “PBM E-score” value was 0.198.

On to CTAATGAG, for which the “PBM E-score” value came to 0.0521.

In the case of CCATTCAG, the “PBM E-score” value is -0.0511.

Consider GCTCATCA, for which the “PBM E-score” value was determined as 0.109.

As for ATGAACCA, the “PBM E-score” value came out at 0.294.

With GAGTACCA, the “PBM E-score” value came to 0.172.

AGCAGTCA: the “PBM E-score” value was found to be 0.256.

Turning to AAATAACG, the “PBM E-score” value is -0.00647.

For the sequence AAGTCAAA, the “PBM E-score” value was 0.00983.

For AGAACTGA, the “PBM E-score” value was determined as -0.183.

On to CATGATCC, for which the “PBM E-score” value is 0.213.

As to GAGCGAAA, the “PBM E-score” value was determined as 0.0518.

Turning to ACGACTAG, the “PBM E-score” value was 0.162.

As to CACACAGC, the “PBM E-score” value stood at 0.307.

Take TACTATGA: the “PBM E-score” value was 0.317.

Regarding ATGCTCAA, the “PBM E-score” value is -0.0744.

For AGACATGG, the “PBM E-score” value worked out at 0.192.

ACAGTCAT: the “PBM E-score” value amounted to 0.318.

For CACTCCAC, the “PBM E-score” value worked out at 0.0458.

Consider CGTTTTTC, for which the “PBM E-score” value came to -0.141.

Turning to CTCTGGAC, the “PBM E-score” value was 0.0126.

In the case of CCCATGAA, the “PBM E-score” value stood at 0.0105.

For AATCACAG, the “PBM E-score” value was 0.27.

Turning to CTTACCCA, the “PBM E-score” value is 0.104.

For the sequence CGTGAGAC, the “PBM E-score” value came out at 0.0393.

As for CAATCCTG, the “PBM E-score” value stood at 0.122.

Take ATGATATG: the “PBM E-score” value worked out at 0.315.

As for ACTCATCG, the “PBM E-score” value turned out to be 0.304.

On to CTGCAGAA, for which the “PBM E-score” value came out at 0.0335.

Consider GAAGTCAC, for which the “PBM E-score” value was 0.269.

TTCCTCAA: the “PBM E-score” value came out at -0.19.

On to ACTACTCA, for which the “PBM E-score” value amounted to 0.238.

For ACTCAGGG, the “PBM E-score” value was determined as 0.27.

For the sequence ACCTTGCG, the “PBM E-score” value was found to be -0.0156.

In the case of ATGATGAC, the “PBM E-score” value was 0.303.

With AAAGTACA, the “PBM E-score” value is 0.071.

As for GACCCATA, the “PBM E-score” value was determined as 0.251.

For AATGTGGT, the “PBM E-score” value came out at 0.115.

In the case of AATAGCAC, the “PBM E-score” value is -0.026.

As to GCCCCTCA, the “PBM E-score” value stood at -0.0991.

Take ATGATTTG: the “PBM E-score” value stood at 0.172.

Regarding ACCGAGTC, the “PBM E-score” value is 0.254.

As to ATCGGTGA, the “PBM E-score” value is 0.181.

With AATTGACT, the “PBM E-score” value came out at 0.149.

In the case of GCACCCAA, the “PBM E-score” value is -0.0528.

In the case of CTGTGTGC, the “PBM E-score” value is 0.177.

As for ATACATAC, the “PBM E-score” value turned out to be 0.293.

For the sequence GAAGCACA, the “PBM E-score” value worked out at -0.00604.

Consider AAGAGTCT, for which the “PBM E-score” value is 0.00073.

Regarding GCCTTGAC, the “PBM E-score” value turned out to be -0.167.

As to CTGGAGTC, the “PBM E-score” value came to 0.356.

On to ACAGGCGC, for which the “PBM E-score” value was -0.173.

GTACTTCA: the “PBM E-score” value was determined as 0.114.

CATGAGAC: the “PBM E-score” value was 0.274.

Turning to AGACTCAG, the “PBM E-score” value is 0.242.

In the case of AAGTCACC, the “PBM E-score” value turned out to be 0.301.

AGTCATTG: the “PBM E-score” value worked out at 0.389.

In the case of AAGTGCGT, the “PBM E-score” value was -0.0339.

Regarding CGTGAGCC, the “PBM E-score” value is 0.0956.

Regarding AATCACGC, the “PBM E-score” value is 0.354.

For the sequence TAGCGCAA, the “PBM E-score” value came out at -0.0984.

With ACTGACTG, the “PBM E-score” value amounted to 0.0572.

Consider ACTCATCA, for which the “PBM E-score” value was found to be 0.32.

Regarding ATGTCTCG, the “PBM E-score” value is 0.135.

As to ATATCTGC, the “PBM E-score” value turned out to be 0.104.

On to CTCACTGA, for which the “PBM E-score” value was found to be 0.14.

Regarding GATTCAGC, the “PBM E-score” value stood at 0.149.

For AACAGCTC, the “PBM E-score” value is 0.0178.

For CCATGCGA, the “PBM E-score” value was 0.0318.

GAGCGACC: the “PBM E-score” value is -0.162.

For GGAAGTCC, the “PBM E-score” value stood at -0.212.

As to GCGCTCAC, the “PBM E-score” value is 0.0509.

As to AGGCTTCC, the “PBM E-score” value was -0.119.

For CATTCCGA, the “PBM E-score” value stood at 0.0348.

As for ACTTGCGA, the “PBM E-score” value is 0.0242.

Take CTTAGTCC: the “PBM E-score” value was 0.0119.

For GGGATGAA, the “PBM E-score” value stood at -0.00977.

As to CGCTCACA, the “PBM E-score” value stood at 0.137.

With CGCTTAAC, the “PBM E-score” value was found to be -0.225.

Turning to GAATCGAC, the “PBM E-score” value came out at -0.005.
